Active and inactive are the calls of the source. Unless noted, how the calls were made is not given here.
Assays:
[1] = system: Wnt5a (protein binding on small-molecule microarray); experiment: Wnt5a binders on small-molecule microarray, primary screen, biophysical, 635/667 nm fluorescence (AID 1142); details: 635 nm fluorescence, higher = more signal;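 further: fluorescence read at 667 nm with signal to noise per printed feature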
[2] = cell viability in Huh7 cells, primary screen, cytotoxicity control for HCV replication inhibitor project, CellTiter-Glo luminescence, basal, 48 h (AID 1143); details: Huh7 HCV replicon, higher = more signal, called active from +8 up or from −8 down;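 further: Huh7 hepatoma cells carrying a hepatitis C replication reporter with no stimulus; test concentration not given here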
[3] = P. aeruginosa biofilm formation inhibitors, primary screen, PAO1 strain, BacTiter-Glo luminescence, LB-PBS (AID 1144); details: 12 h, higher = more signal
[4] = CREB reporter modulators without forskolin, primary screen, cell-based, PC12, CRE-LacZ reporter, unstimulated (AID 1145); details: no forskolin, luminescence, 4.5 h, higher = more signal, called active from +8 up or from −8 down
[5] = CREB reporter modulators under forskolin, primary screen, cell-based, PC12, CRE-LacZ reporter, forskolin-stimulated (AID 1146); details: luminescence, 4.5 h, higher = more signal, called active from +8 up or from −8 down;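 further: PC12 cells with 6xCRE LacZ reporter stimulated by forskolin 10 µM; beta-galactosidase reporter signal reflecting CREB driven transcription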
[6] = biological target: Streptavidin (Streptomyces avidinii) (UniProt P22629); experiment: streptavidin binders on small-molecule microarray, primary screen, artefact control for SMM compound annotation, biophysical, 635/667 nm fluorescence (AID 1147); details: streptavidin binding, higher = more signal;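 further: signal reflects streptavidin binding to arrayed compounds as a control protein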
Streptavidin (Streptomyces avidinii), sequence (P22629 whole entry, looked up): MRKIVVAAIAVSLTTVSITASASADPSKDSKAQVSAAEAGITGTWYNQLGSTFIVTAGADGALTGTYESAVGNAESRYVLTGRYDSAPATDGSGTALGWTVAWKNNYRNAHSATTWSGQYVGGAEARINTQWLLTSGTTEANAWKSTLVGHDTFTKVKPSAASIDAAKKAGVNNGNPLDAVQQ

[7] = small-molecule binders of probe aInhba, primary screen, biochemical, small-molecule microarray, 635/667 nm fluorescence (AID 1148); details: higher = more signal;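 further: score merges 667nm spot fluorescence with signal-to-noise for antibody binding to printed compounds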
[8] = biological target: Torsin-1A (Homo sapiens) (UniProt O14656); experiment: torsin A binders from cell lysate, primary screen, small-molecule microarray, wild-type, 635/667 nm (AID 1149); details: COS7 hTOR1A-WT lysate, 635 nm fluorescence, higher = more signal
Torsin-1A (Homo sapiens), sequence (O14656 whole entry, looked up): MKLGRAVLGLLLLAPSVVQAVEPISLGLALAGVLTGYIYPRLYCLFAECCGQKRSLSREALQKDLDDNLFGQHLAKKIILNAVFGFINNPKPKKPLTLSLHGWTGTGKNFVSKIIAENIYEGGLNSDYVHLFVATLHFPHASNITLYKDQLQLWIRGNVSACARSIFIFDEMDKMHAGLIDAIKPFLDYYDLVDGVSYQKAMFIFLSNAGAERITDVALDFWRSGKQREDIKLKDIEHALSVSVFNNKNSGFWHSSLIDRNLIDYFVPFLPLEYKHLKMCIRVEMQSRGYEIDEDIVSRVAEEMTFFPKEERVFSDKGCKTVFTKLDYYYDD

[9] = biological target: Torsin-1A (Homo sapiens) (UniProt O14656); experiment: small-molecule binders of mutant TOR1A in lysate, primary screen, cell lysate, small-molecule microarray, COS7 lysate, 635/667 nm fluorescence (AID 1150); details: COS7 hTOR1A mutant lysate, 635 nm fluorescence, higher = more signal;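 further: score pools 667 nm emission and signal to noise measuring lysate protein binding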
[10] = system: Sonic hedgehog protein (Shh); experiment: small-molecule binders of Shh protein, primary screen, biochemical, small-molecule microarray, 635/667 nm fluorescence (AID 1151); details: small-molecule microarray binding, 635 nm fluorescence; higher = more signal;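 further: Shh protein binding to compounds spotted on small-molecule microarray slides; score combines spot fluorescence intensity with signal-to-noise across triplicate slides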
[11] = E. coli DRC41 culture turbidity changes, primary screen, E. coli filamentation inducer project, strain DRC41, OD650, 48 h (AID 1152);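 further: E. coli MC1000 strain DRC41 lacking acrAB efflux pump and sulA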; details: E. coli DRC41 (acrAB sulA), higher = more signal, called active from +8 up or from −8 down
[12] = small-molecule binders of probe aLefty1, primary screen, biochemical, small-molecule microarray, 635/667 nm fluorescence (AID 1153); details: higher = more signal;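 further: score merges spot fluorescence with signal-to-noise ratio from the scanned slide images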
[13] = PSAC antagonists in infected red cells, primary screen, cell-based, P. falciparum Indochina, OD700, 1 h (AID 1154); details: P. falciparum Indochina infected RBC osmotic lysis, higher = more signal, called active from +8 up or from −8 down
[14] = PSAC antagonists in infected red cells, primary screen, cell-based, P. falciparum Indochina, OD700, 2 h (AID 1155);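 further: lysis reports solute entry through the parasite surface anion channel PSAC; channel blockers reduce lysis of infected cells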; details: P. falciparum Indochina infected erythrocytes, osmotic lysis OD700; higher = more signal, called active from +8 up or from −8 down
[15] = osmotic lysis modulators in infected erythrocytes, primary screen, PSAC antagonist project, cell-based, P. falciparum Indochina, OD700, 3 h (AID 1156); details: higher = more signal, called active from +8 up or from −8 down
[16] = PSAC antagonists in infected red cells, primary screen, cell-based, P. falciparum Indochina, OD700, 18 h (AID 1157); details: P. falciparum Indochina infected erythrocytes, osmotic lysis OD700, 18 h; higher = more signal, called active from +8 up or from −8 down
[17] = modulators of S6 phosphorylation in cells, primary screen, cell-based, A549, cytoblot, luminescence, serum-stimulated (AID 1158); details: A549 phospho-S6 cytoblot, 5 h, higher = more signal;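 further: serum-stimulated A549 lung adenocarcinoma cells; signal is phosphorylated S6 detected by cytoblot immunostaining with HRP secondary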
[18] = biological target: NADPH oxidase 2 (Homo sapiens) (UniProt P04839); experiment: NOX2-dependent H2O2 signal modulators, primary screen, NOX inhibitor project, cell-based, HEK293-NOX2, PMA-stimulated, Amplex Red fluorescence (AID 1159); details: 45 min, higher = more signal, called active from +8 up or from −8 down; further: test concentration not given here
NADPH oxidase 2 (Homo sapiens), sequence (P04839 whole entry, looked up): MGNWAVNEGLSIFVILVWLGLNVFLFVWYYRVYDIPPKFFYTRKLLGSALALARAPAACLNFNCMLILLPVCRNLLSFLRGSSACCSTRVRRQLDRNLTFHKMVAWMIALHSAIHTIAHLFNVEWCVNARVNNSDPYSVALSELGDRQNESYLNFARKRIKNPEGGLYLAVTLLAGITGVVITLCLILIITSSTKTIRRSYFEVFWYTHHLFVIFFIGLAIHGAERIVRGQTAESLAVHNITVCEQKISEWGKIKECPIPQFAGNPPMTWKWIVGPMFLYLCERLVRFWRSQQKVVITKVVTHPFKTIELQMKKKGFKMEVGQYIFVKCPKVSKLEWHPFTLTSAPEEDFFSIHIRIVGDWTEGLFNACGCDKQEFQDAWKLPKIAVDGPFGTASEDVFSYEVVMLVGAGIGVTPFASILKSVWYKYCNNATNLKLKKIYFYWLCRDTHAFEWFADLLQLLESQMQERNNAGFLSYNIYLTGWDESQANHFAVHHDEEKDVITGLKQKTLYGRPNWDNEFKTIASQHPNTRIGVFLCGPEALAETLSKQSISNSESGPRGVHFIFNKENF

[19] = biological target: NADPH oxidase 4 (Homo sapiens) (UniProt Q9NPH5); experiment: NOX4-dependent H2O2 signal modulators, primary screen, NOX inhibitor project, cell-based, HEK293-NOX4, tetracycline-induced, Amplex Red fluorescence (AID 1160); details: 45 min, higher = more signal, called active from +8 up or from −8 down
NADPH oxidase 4 (Homo sapiens), sequence (Q9NPH5 whole entry, looked up): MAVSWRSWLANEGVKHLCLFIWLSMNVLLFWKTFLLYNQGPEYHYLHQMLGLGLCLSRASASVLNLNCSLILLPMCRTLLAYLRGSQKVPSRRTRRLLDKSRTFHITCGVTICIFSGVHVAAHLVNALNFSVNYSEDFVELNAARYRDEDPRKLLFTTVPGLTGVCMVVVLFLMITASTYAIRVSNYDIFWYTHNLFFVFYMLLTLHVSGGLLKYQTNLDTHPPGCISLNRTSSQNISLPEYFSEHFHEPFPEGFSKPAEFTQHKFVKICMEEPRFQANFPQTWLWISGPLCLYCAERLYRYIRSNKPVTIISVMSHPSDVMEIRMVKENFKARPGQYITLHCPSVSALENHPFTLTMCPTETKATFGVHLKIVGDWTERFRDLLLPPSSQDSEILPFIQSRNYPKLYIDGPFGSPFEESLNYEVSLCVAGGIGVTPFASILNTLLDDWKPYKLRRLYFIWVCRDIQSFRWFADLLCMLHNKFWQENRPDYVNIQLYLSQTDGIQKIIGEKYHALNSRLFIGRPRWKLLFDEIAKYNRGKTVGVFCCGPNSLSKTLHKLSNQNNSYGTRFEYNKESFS

[20] = biological target: NADPH oxidase 5 (Homo sapiens) (UniProt Q96PH1); experiment: NOX5-dependent H2O2 signal modulators, primary screen, NOX inhibitor project, cell-based, HEK293-NOX5, Amplex Red fluorescence (AID 1161); details: HEK293-NOX5, ionomycin, 45 min, higher = more signal
NADPH oxidase 5 (Homo sapiens), sequence (Q96PH1 whole entry, looked up): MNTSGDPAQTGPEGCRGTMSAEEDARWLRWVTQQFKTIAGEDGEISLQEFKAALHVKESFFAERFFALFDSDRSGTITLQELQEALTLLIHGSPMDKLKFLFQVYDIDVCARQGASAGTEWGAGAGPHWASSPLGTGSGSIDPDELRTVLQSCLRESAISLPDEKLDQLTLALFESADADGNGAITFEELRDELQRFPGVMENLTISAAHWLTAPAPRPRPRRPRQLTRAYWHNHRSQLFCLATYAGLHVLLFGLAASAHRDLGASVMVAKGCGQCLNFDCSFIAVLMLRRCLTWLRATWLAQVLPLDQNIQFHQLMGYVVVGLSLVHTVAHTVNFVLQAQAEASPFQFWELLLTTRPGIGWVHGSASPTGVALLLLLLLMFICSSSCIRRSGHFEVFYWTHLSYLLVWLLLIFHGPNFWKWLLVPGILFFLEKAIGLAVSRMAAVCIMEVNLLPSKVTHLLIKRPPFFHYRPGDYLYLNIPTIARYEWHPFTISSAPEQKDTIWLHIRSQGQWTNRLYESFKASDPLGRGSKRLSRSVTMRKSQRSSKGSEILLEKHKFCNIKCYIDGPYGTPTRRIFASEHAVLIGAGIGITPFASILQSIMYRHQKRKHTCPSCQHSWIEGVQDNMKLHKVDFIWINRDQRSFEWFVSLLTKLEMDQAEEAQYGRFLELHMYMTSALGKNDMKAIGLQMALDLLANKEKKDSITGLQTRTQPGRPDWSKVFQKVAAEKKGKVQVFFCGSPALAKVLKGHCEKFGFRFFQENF

Row | SMILES | composite z-score [1] | z-score [2] | z-score [3] | z-score [4] | z-score [5] | composite z-score [6] | composite z-score [7] | composite z-score [8] | composite z-score [9] | composite z-score [10] | z-score [11] | composite z-score [12] | z-score [13] | z-score [14] | z-score [15] | z-score [16] | z-score [17] | z-score [18] | z-score [19] | z-score [20]
1 | OC[C@H]1O[C@H](C#Cc2ccccc2)C=C[C@@H]1O | 0.0146 | -0.574 (inactive) | -0.385 (inactive) | -1.07 (inactive) | 0.186 (inactive) | 0.431 | 0.0227 | -0.339 | 0.141 | 0.363 | 0.402 (inactive) | -0.425 | 1.74 (inactive) | 0.803 (inactive) | 0.802 (inactive) | 0.784 (inactive) | -0.0359 | -0.178 (inactive) | 0.662 (inactive) | 1.33
2 | CC(=O)OC[C@H]1O[C@@H](ON=C2[C@H]3CCn4c(=O)n(-c5ccccc5)c(=O)n4[C@H]3[C@H](O)[C@@H]3O[C@H]23)[C@H](OC(C)=O)[C@@H](OC(C)=O)[C@@H]1OC(C)=O | 0.196 | 1.03 (inactive) | 1.56 (inactive) | -0.403 (inactive) | 0.265 (inactive) | 0.324 | 0.0282 | 0.0264 | 0.422 | 1.23 | -0.132 (inactive) | 0.106 | 0.597 (inactive) | 0.454 (inactive) | -0.258 (inactive) | 0.465 (inactive) | -0.862 | -0.186 (inactive) | -0.47 (inactive) | 0.187
3 | CO[C@@H]1COC(=O)[C@@H]2CCCN2C(=O)[C@@H](C)COC(=O)CCC[C@H]1C | -0.0105 | -0.848 (inactive) | -0.506 (inactive) | 0.355 (inactive) | -0.269 (inactive) | 1.21 | -0.153 | 1.21 | 0.241 | 1.18 | -0.476 (inactive) | -0.241 | -0.238 (inactive) | -1.48 (inactive) | -0.0716 (inactive) | -2.21 (inactive) | 2.43 | -0.634 (inactive) | 0.0989 (inactive) | 0.43
4 | CC(CCC(=O)OC[C@H]1O[C@H](C#Cc2ccccc2)C=C[C@@H]1Oc1ccc(C)cc1)=NOC(C)CN1CCCCc2nc(C)c(C)cc21 (stereo not given in full) | -0.271 | -1.13 (inactive) | 0.455 (inactive) | -0.561 (inactive) | 1.1 (inactive) | -0.0512 | -0.246 | -0.453 | -0.269 | 0.517 | -0.131 (inactive) | -0.191 | 4.27 (inactive) | 0.459 (inactive) | 0.983 (inactive) | 0.662 (inactive) | -0.487 | -0.802 (inactive) | -0.341 (inactive) | -0.461
5 | O=C1[C@H]2CCn3c(=O)n(Cc4cc5c(cc4Cl)OCO5)c(=O)n3[C@H]2[C@H](O)[C@@H]2O[C@H]12 | -0.509 | -0.926 (inactive) | 0.529 (inactive) | -0.925 (inactive) | -0.0963 (inactive) | -0.0064 | -0.215 | -0.22 | -0.343 | 0.853 | 0.709 (inactive) | -0.196 | 0.439 (inactive) | -0.511 (inactive) | -0.277 (inactive) | -0.212 (inactive) | 0.489 | -0.664 (inactive) | 0.135 (inactive) | 0.336
6 | O=C1CCCC=C1C(O)C1CCCCC1 (stereo not given) | -0.028 | 0.869 (inactive) | 0.993 (inactive) | 0.198 (inactive) | 0.85 (inactive) | -0.234 | -0.122 | -0.19 | 0.44 | 0.628 | 0.411 (inactive) | -0.312 | -0.0549 (inactive) | 0.494 (inactive) | -0.663 (inactive) | 0.0748 (inactive) | -0.178 | 1.46 (inactive) | -0.419 (inactive) | -0.928
7 | CC(C)CON=C1C[C@@H](O)[C@@H](O)[C@@H]2[C@@H]3C(=O)N(C(C)(C)C)C(=O)[C@@H]3CC[C@@H]12 | 0.167 | -2.95 (inactive) | -0.811 (inactive) | 1.7 (inactive) | 0.549 (inactive) | 0.0099 | -0.261 | 3.07 | 3.23 | 1.28 | -1.53 (inactive) | -0.268 | 0.778 (inactive) | -0.692 (inactive) | 0.695 (inactive) | -2.29 (inactive) | 1.13 | 0.571 (inactive) | -0.75 (inactive) | -2.22
8 | COC(=O)[C@H](C)NC(=O)CCC1CC(OC(=O)NCc2cccc3ccccc23)CC2(CCCC(COC(=O)NCCCN3CCCC3=O)O2)O1 (stereo not given in full) | 0.205 | -0.0671 (inactive) | -1.07 (inactive) | -0.438 (inactive) | -0.178 (inactive) | 0.865 | -0.152 | 0.519 | 0.745 | 0.608 | -3.55 (inactive) | 0.582 | 0.381 (inactive) | 0.397 (inactive) | 0.0085 (inactive) | 0.246 (inactive) | -0.463 | -0.383 (inactive) | -0.0825 (inactive) | -0.075
9 | CC(C)=CCCC(C)=CCON=C1C[C@@H](O)[C@@H](O)[C@@H]2[C@@H]3C(=O)N(C4CCCCC4)C(=O)[C@@H]3CC[C@H]12 | 0.342 | -2.76 (inactive) | 0.419 (inactive) | -0.38 (inactive) | -0.306 (inactive) | 0.12 | -0.15 | 0.46 | 0.159 | 1.01 | 0.693 (inactive) | -0.132 | 7.24 (inactive) | 0.991 (inactive) | 1.11 (inactive) | 0.645 (inactive) | -0.319 | -0.693 (inactive) | -1.02 (inactive) | -4.91

Reference: PubChem BioAssay
